The values that follow come from PubChem BioAssay AID1946 (Johns Hopkins Ion Channel Center, 2009).

Structures are written as SMILES. About 180 (7.5%) of roughly 2,400 compounds were called active. This is one part of a sample in which actives are shown more often than they occur. A number with no mark means an inactive call.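 Rule for the calls: active = readout below zero, meaning a drop past 3 SD under the dofetilide-free negative control mean; inactive = the rest.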

The target in this assay is Potassium voltage-gated channel subfamily KQT member 2 (Rattus norvegicus) (UniProt O88943). As to the kind of experiment: KCNQ2 blockade in CHO cells – cell-based, FluxOR thallium flux, counter-screen for hERG block protector project, confirmation (AID 1946). Conditions: FluxOR thallium flux fluorescence, at 10 µM, hits give low values, zero marks the 3-SD hit cutoff. (In general: A counterscreen serves to expose hits that act by an unwanted route or on another target.)
Potassium voltage-gated channel subfamily KQT member 2 (Rattus norvegicus), sequence (O88943 whole entry, looked up): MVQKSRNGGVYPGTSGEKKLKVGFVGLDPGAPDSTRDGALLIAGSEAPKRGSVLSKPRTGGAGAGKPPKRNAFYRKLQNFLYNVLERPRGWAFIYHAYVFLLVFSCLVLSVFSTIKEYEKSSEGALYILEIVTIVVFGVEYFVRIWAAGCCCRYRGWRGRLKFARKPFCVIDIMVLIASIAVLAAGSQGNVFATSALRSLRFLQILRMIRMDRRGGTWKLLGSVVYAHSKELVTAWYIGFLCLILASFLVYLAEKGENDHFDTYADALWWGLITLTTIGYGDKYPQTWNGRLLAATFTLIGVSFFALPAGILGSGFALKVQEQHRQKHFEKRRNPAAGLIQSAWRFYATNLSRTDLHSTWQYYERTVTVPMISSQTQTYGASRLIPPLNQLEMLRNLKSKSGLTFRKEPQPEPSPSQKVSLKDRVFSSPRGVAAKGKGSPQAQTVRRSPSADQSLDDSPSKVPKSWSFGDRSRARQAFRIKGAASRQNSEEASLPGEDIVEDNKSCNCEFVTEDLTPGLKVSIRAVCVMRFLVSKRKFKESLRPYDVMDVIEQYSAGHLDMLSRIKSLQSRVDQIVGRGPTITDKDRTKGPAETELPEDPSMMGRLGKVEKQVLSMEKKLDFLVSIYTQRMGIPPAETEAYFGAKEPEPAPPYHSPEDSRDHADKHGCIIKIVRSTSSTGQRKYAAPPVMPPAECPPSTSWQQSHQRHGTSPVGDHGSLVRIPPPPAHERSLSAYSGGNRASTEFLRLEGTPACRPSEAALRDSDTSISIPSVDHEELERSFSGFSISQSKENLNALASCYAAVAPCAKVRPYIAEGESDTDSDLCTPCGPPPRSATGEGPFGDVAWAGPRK
As for `CC(C)(C)OC(=O)NCCCC(CCCNC(=O)OC(C)(C)C)C(=O)O`, the activity change vs negative control was -1.1% (active).
For `O=c1c2ccccc2[nH]c(=S)n1CCc1ccccc1`, the activity change vs negative control is 33.3%.
Then `Cc1nc(NCc2cccnc2)c2c3c(sc2n1)CC(C)CC3` (stereo not given), with 49.7%; and `CN(CC(=O)Nc1nc2ccccc2s1)S(=O)(=O)c1ccc(Cl)cc1`, with -3.4% (active); and `O=C(NC(=S)Nc1ccccc1)c1ccc(Br)o1`, with 34.7%.
Then `O=C(NC(=S)N1CCCc2ccccc21)c1ccc(Br)cc1`, with 49.6%; and `S=C(NCCc1ccccc1)NCCN1CCOCC1`, with 11.5%; and `Cc1ccc(C(=O)NC(C)c2ccc(C)c(C)c2)s1` (stereo not given), with 53.7%.
In the case of `NC(=O)c1cccnc1Nc1cccc([N+](=O)[O-])c1` it was 0.5%.
Consider `COc1ccc(/C=C2\SC(c3ccc(C)cc3)=NC2=O)cc1OC`, for which the activity change vs negative control is -3.2% (active).
Then `O=C(NC(=S)Nc1ccc(C(F)(F)F)cc1)c1csnn1`, with 110%.
In the case of `Cc1cc(C)c(-c2cc(NC(=O)COC(=O)c3ccc(NC(=O)CC#N)cc3)n(-c3ccccc3)n2)cc1C` it was 7.4%; in that of `CCc1ccc(C(C)NC(=O)c2ccc(F)cc2)cc1` (stereo not given), 43.4%.
Then `Cc1ccc(-c2nc3c(Cl)cc(Cl)cc3c(=O)n2O)cc1`, with 164%.
On to `c1ccc(-c2csc(Nc3ccc4c(c3)OCCO4)n2)cc1`, for which the activity change vs negative control is 1.2%.
In the case of `Cn1cnnc1SCC(=O)NCc1ccccc1` it was -1.1% (active); in that of `Cc1ccc(C(=O)NC(=S)N(C)C2CCCCC2)cc1Br`, 17.4%.
As to `Cc1ccc(CNC(=O)c2ccc(CNc3c(N4CCCC4)c(=O)c3=O)cc2)cc1`, the activity change vs negative control is -1.7% (active).
In the case of `Cc1ccc2cc(CN(CCCN(C)C)C(=S)NCc3ccccc3)c(=O)[nH]c2c1C` it was -0.3% (active); in that of `Cc1ccc(C(=O)NNc2cc(N3CCCC3)nc(N3CCCC3)n2)cc1`, 39.7%; in that of `CCn1c(SCC(=O)NC(=O)NCc2ccco2)nc2sc(C)c(C)c2c1=O`, 43.3%.
Then `O=c1cc(-c2c(F)c(F)c(F)c(F)c2F)oc2ccccc12`, with 41.6%; and `C/C(=C/CCC(C)[C@H]1CC[C@@]2(C)C3=C(CC[C@]12C)[C@@]1(C)CCC(=O)C(C)(C)[C@@H]1CC3)C(=O)O` (stereo not given in full), with -13.3% (active).
In the case of `C/C(=C/CCC(C)C1CCC2(C)C3CCC4C(C)(C)C(=O)CCC4(C)C3=CCC12C)C(=O)O` (stereo not given) it was 4.1%; in that of `CCSc1nc2c(sc3ccccc32)c(=O)n1C(C)C`, 54.6%.
On to `CCCCC1(O)CC(C(F)(F)F)=NN1C(=O)COc1ccccc1` (stereo not given), for which the activity change vs negative control was -7.8% (active).
Then `CC(C)CNC(=S)NC(=O)c1ccc(Cl)cc1`, with 10.6%; and `ON/C=N/C(=S)Nc1ncc(C(F)(F)F)cc1Cl`, with 49.3%; and `CCOc1ccc(CCNC(=O)Nc2ccccc2C)cc1OCC`, with 13.5%.
Regarding `Cc1cc2ccccn2c1C(=S)NC(=O)c1ccccc1`, the activity change vs negative control was 68.1%.
As to `COC(=O)c1c(NS(=O)(=O)Cc2ccccc2)sc2c1CCCC2`, the activity change vs negative control is 56.6%.
As to `Nn1c(SCC(=O)Nc2ccc(F)cc2)nnc1C1CCCCC1`, the activity change vs negative control was -0.5% (active).
Then `COc1cccc(C=NCCCN=Cc2cccc(OC)c2O)c1O`, with 37.4%.
In the case of `O=c1ccn(Cc2ccc(F)cc2)c2ccnc(C(F)(F)F)c12` it was -1.9% (active); in that of `COc1cccc(C(=O)NNC(=O)C(=O)Nc2cccc3ccccc23)c1`, 91%.
In the case of `Oc1c(N=NC(=S)Nc2ccccc2F)c2ccccc2n1Cc1ccccc1F` it was 10.9%; in that of `S=c1nc(-c2ccc(Br)cc2)[nH]c2ccccc12`, 122%.
With `O=C1c2ccccc2NC(c2ccc(Br)s2)N1O` (stereo not given), the activity change vs negative control is 92.4%.
In the case of `O=C(NC(=S)N1CCN(c2nc(-c3ccccc3)cs2)CC1)c1cncc(Br)c1` it was 76.4%; in that of `COc1cc(/C=C2/C(=O)NN(c3ccc(Cl)c(Cl)c3)C2=O)cc([N+](=O)[O-])c1O`, 10.8%; in that of `O=C(NC(=S)Nc1cc(C(F)(F)F)ccc1N1CCOCC1)c1ccco1`, 11.7%.
Consider `S=c1[nH]c2cc(Cl)ccc2s1`, for which the activity change vs negative control is 121%.
Then `COc1ccc(-n2c(SCC#N)nnc2-c2cccnc2)cc1`, with -1.2% (active); and `CC(NC(=O)c1ccc(F)cc1)c1ccc2c(c1)CCCC2` (stereo not given), with 55.5%; and `CCOc1cc(N2CCOCC2)c(OCC)cc1NC(=O)CCC1CCCC1`, with 104%.
Then `CC(C)C(=O)Nc1ccc(NC(=O)CCc2ccccc2)cn1`, with -1.8% (active); and `O=c1c2ccc(Cl)cc2[nH]c(=S)n1CCC1=CCCCC1`, with 32.4%; and `S=C(Nc1ccc(Cl)cc1)c1nc2ccccc2s1`, with 22%.
In the case of `Cc1ccccc1C(=O)NNC(=O)C(=O)Nc1cccc(Cl)c1C` it was 40.7%; in that of `O=C(Cn1nnc(-c2cccc(C(F)(F)F)c2)n1)N1CCCCCC1`, 44.7%.
For the compound `Cc1cc(C)cc(OCc2nnc(SCC(=O)Nc3ccccc3)o2)c1`, the activity change vs negative control was -2.3% (active).
Then `Cn1ncc2c(O/N=C(\N)c3ccc(C(F)(F)F)cc3)ncnc21`, with 7.4%.
In the case of `O=c1ccc(N=Nc2ccccc2)ccc1O`, the activity change vs negative control was 109%.
Then `O=C(NC(=S)NCCC1=CCCCC1)c1ccco1`, with 66.4%; and `CCOC(=O)c1sc2ncnc(NCC(c3cccs3)N(C)C)c2c1C` (stereo not given), with 61%; and `CCOC(=O)Cc1nc2ccccc2o1`, with 11.7%.
Then `O=C(NC(=S)NCc1ccccc1)c1cccs1`, with 36.9%.
In the case of `COc1cc(/C=C2/SC(=S)N(CC(=O)O)C2=O)ccc1OCC(=O)Nc1ccc(C)c(C)c1` it was -3.8% (active); in that of `CC1=NN(c2nc(-c3ccccc3)cs2)C(=O)C1N=Nc1ccccc1` (stereo not given), -5% (active).
For the compound `CON/C=N/C(=S)Nc1ncc(C(F)(F)F)cc1Cl`, the activity change vs negative control is 51.1%.
Consider `c1ccc(-c2ccnc3nc(N4CCN(c5ccccc5)CC4)nn23)cc1`, for which the activity change vs negative control was -4.9% (active).
Then `Cc1ccc(C(C)NC(=O)c2ccc3c(c2)OCO3)cc1C` (stereo not given), with 58.4%; and `Cc1ccc(OCC(=O)NC(=S)Nc2ccc(Br)cn2)cc1`, with 33.8%; and `O=C(NC(=S)Nc1ccccc1)c1csnn1`, with 105%.
In the case of `Cc1cc(F)c(F)c(C(=O)N2CCOCC2)c1` it was 7.3%; in that of `OC(CNCC(c1ccc(Cl)cc1Cl)c1c[nH]c2ccccc12)c1ccccc1` (stereo not given), -12% (active); in that of `Cc1ccc(Cn2nnc3c(=O)n(CC(=O)N4CCCc5ccccc54)cnc32)cc1`, 13%.
In the case of `Cc1ccc(NC(=O)c2ccc(CNS(=O)(=O)c3cccc(C(F)(F)F)c3)cc2)cc1` it was 8.1%; in that of `O=C(Nc1ccc(Oc2cccnc2)cc1)c1cccc([N+](=O)[O-])c1`, 13.8%; in that of `CCCN(C(=O)c1ccco1)c1nnc(-c2ccncc2)s1`, 7.1%.
As to `Oc1c(Br)cc(Br)cc1C=Nc1cccc2ncccc12`, the activity change vs negative control is 52.3%.
Then `O=C(CCSc1ccc(Br)cc1)c1ccc(O)cc1`, with 8.7%; and `CC(C)Oc1cccc(C(=O)NC(=S)N2CCN(c3ccc(C(F)(F)F)cc3[N+](=O)[O-])CC2)c1`, with 11.4%; and `CCOC(=O)C1CCN(C(=O)COC(=O)c2nn(C)c(=O)c3ccccc23)CC1`, with 8.5%.
Take `CC1=NN(c2ccccc2)C(=O)C1C(=O)c1ccc(Cl)cc1` (stereo not given): the activity change vs negative control was 28.9%.
Then `O=C(NC(=S)Nc1ccccc1N1CCCC1)c1cccs1`, with 14.1%.
In the case of `Cc1ccc(-c2csc(=S)[nH]2)cc1` it was 106%; in that of `CCNC(=O)C/C(C)=N/NC(=O)C(=O)Nc1ccc(CC)cc1`, 26.8%.
In the case of `O=C(N/N=C/c1ccccn1)c1cc(-c2ccc(Br)cc2)nc2ccccc12` it was -4.7% (active); in that of `CCOC(=O)C1CCCN(C(=S)NC(=O)/C=C/c2ccc(F)cc2)C1` (stereo not given), 1.2%.
In the case of `Nn1c(SCC(=O)Nc2ccccc2F)nnc1C1CCCCC1`, the activity change vs negative control was 10.9%.
On to `COc1ccccc1C(=O)NNC(=O)C(=O)NC(C)(C)C`, for which the activity change vs negative control was 31.3%.
Regarding `COC(=O)Oc1ccc(/C=C/C(=O)OC(C)C)cc1OC(=O)OC`, the activity change vs negative control was 24.5%.
In the case of `CC(Oc1ccc(Br)cc1Br)C(=O)Nc1cccnc1` (stereo not given) it was 7.4%; in that of `O=c1c(-c2ccccc2)nc(-c2ccccc2)cn1O`, 88.1%; in that of `CCOC(=O)Cc1csc(NC(=S)NC(=O)C(C)(C)C)n1`, 28.2%.
As for `CC1Cc2ccccc2N1C(=S)NC(=O)c1ccc(Cl)cc1Cl` (stereo not given), the activity change vs negative control is 83.8%.
In the case of `COc1cc(-c2nnc(SCC(=O)O)n2-c2ccccc2)cc(OC)c1OC` it was 0.6%; in that of `O=C(NC(=S)Nc1nc2ccccc2s1)c1cccs1`, 38.4%.
In the case of `O=C(O)CSCc1c(F)cccc1Cl` it was -3.5% (active); in that of `COCCn1c(=S)[nH]c2sc3c(c2c1=O)CCC(C)C3` (stereo not given), 81%; in that of `COCCN(C(=O)CSc1nnc(C)n1Cc1ccccc1)c1c(N)n(CC(C)C)c(=O)[nH]c1=O`, 1.8%.
Then `CCCCCC/C(C)=C1/SC(=S)NC1=O`, with 94.1%; and `Cc1c(Cl)cccc1NC(=S)N=Nc1c(O)n(CN2CCOCC2)c2ccccc12`, with 28.6%; and `CCCCC(=O)Nc1ccc(NCc2ccc(C)s2)cc1`, with 66.2%.
Regarding `CC(/C=C1\SC(=S)N(NS(=O)(=O)c2ccc(C)cc2)C1=O)=C\c1ccccc1`, the activity change vs negative control is 32.4%.
In the case of `S=c1nc(COc2ccccc2)[nH]c2ccccc12`, the activity change vs negative control was 159%.
For `N#Cc1c(-c2ccc(Cl)cc2)cc(-c2cccs2)nc1SCC(=O)O`, the activity change vs negative control was -10.2% (active).
Then `O=C(NC(=S)NNC(=O)c1cccs1)c1ccc(Br)o1`, with 18.8%; and `O=C(COc1ccccc1)NC(=S)N1CCc2ccccc21`, with 25.7%.
